TDP1 block: qHTS Assay for Inhibitors of Tyrosyl-DNA Phosphodiesterase (TDP1). Tyrosyl-DNA phosphodiesterase 1 (Homo sapiens), Q9NUW8. recombinant TDP1, AlphaScreen DNA substrate cleavage. Potency, µM (top dose mostly 130 µM), without a hit: at the top dose activity change, negative = inhibition, hits mostly inhibitors. actives 0.28% (n = 350,000). AID 485290, 2010; also: % is scaled to controls: 0 for no effect and ±100 for the full control effect; nearly all actives have a fitted effect of over 40% in size
Target sequence (Q9NUW8 whole entry, looked up): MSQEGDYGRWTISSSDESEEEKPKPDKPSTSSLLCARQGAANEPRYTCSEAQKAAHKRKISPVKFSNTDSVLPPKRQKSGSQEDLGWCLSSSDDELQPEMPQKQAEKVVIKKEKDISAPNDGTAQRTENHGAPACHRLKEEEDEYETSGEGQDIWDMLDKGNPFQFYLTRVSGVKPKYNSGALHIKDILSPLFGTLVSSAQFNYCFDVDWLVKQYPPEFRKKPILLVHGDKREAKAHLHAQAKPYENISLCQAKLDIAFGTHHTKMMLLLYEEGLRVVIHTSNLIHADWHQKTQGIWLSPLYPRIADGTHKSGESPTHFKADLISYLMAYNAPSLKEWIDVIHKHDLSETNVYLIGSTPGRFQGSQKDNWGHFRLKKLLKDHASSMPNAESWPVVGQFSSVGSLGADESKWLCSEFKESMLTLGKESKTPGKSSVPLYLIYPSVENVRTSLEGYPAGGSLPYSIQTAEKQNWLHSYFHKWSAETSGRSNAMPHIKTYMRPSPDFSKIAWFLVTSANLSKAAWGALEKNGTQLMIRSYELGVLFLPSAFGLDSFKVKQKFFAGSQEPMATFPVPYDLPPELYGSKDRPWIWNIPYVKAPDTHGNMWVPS
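Compounds were preincubated with Tdp1 (1 nM final) for 15 min at room temperature before substrate (15 nM final) started a 5 min reaction; beads (10 ug/ml final) were then added for 10 min before AlphaScreen detection.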
TDP1 cell CPT: qHTS for Inhibitors of human tyrosyl-DNA phosphodiesterase 1 (TDP1): qHTS in cells in presence of CPT; chicken DT40 Tdp1-/-;hTDP1 cells + 20 nM CPT, ATP luminescence, 48 h; Potency, µM (doses to about 46.2 µM), for inactives: at the top dose activity change, negative = growth inhibition, actives largely listed as inhibitors; actives 12% (n = 420,000); AID 686979, 2013; also: % is scaled to controls: 0 for no effect and ±100 for the full control effect; nearly all actives have a fitted effect of over 55% in size
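Chicken DT40 Tdp1-/- cells stably complemented with human TDP1 were seeded at 400 cells/well in medium containing 20 nM camptothecin, exposed to pin-transferred compounds, and grown at 37 °C for at least 48 hr. Viability was read as ATP luminescence.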
ClpP mod: qHTS Assay for Activators of ClpP. Potency, µM (doses to about 57.5 µM), inactives show at the highest dose activity change, negative = active. purified B. subtilis ClpP, FRET peptide cleavage, 20 min. AID 651965, 2013. actives 1.9% (n = 340,000). ATP-dependent Clp protease proteolytic subunit (Bacillus subtilis (strain 168)), P80244; active = well fitted falling curve with a large enough effect; inconclusive = small, poorly fitted or top-dose-only effect; inactive = no such curve, though single readings can be large or run the other way; also: the source files actives as falling curves though it sought activators and does not explain the sign; nearly all actives have a fitted effect of over 65% in size
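FRET quenching reversal measured ClpP activation: 10 microg/mL B. subtilis ClpP at pH 8 with the FRET-FV decapeptide, read at 430 nm after 320 nm excitation. The 20-min minus 0-min signal was scaled between DMSO/no-enzyme wells and ADEP (5.8 microM final).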
TDP1 cell noCPT: qHTS for Inhibitors of human tyrosyl-DNA phosphodiesterase 1 (TDP1): qHTS in cells in absence of CPT. AID 686978, 2013. actives 15% (n = 420,000). Potency, µM (titrated, usually from 46.2 µM), for the others: at the highest dose activity change, negative = growth inhibition, hits mostly inhibitors. DT40 Tdp1-/- hTDP1 cells, no CPT, ATP luminescence, 48 h; also: % is scaled to controls: 0 for no effect and ±100 for the full control effect; nearly all actives have a fitted effect of over 55% in size
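Luminescent ATP content (CellTiter-Glo) served as the growth readout. Knockout chicken DT40 cells expressing human TDP1 were exposed to compounds without camptothecin for a minimum 48 hr at 37 °C.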
The depositor's hits bear a star; ? = inconclusive; . = no result given; [ ] = dose if it differs, or a comment. Shown are actives, neighbours in structure and some others; about 17% of the full set was active somewhere. Unless noted, calls follow the shape of the dose curve; as a rule, active = well fitted curve in the direction sought with a large enough effect; inconclusive = small, poorly fitted or top-dose-only effect, or another doubt; inactive = no such curve, though single readings can be large; an effect the other way counts as inactive or inconclusive. Potency is read from the fitted curve at half-maximal effect.

SMILES	TDP1 block	TDP1 cell CPT	ClpP mod	TDP1 cell noCPT
Nc1nc(-c2ccco2)nc(N2CCCCC2)n1	8.0%	-2.3%	-2.1%	-0.8%
COC(=O)CCCCCN1C(=O)NC(C2CC2)C(C(=O)OCc2ccccc2)=C1C (stereo not drawn)	.	16.4µM*	1.7%	13µM*
O=C(Nc1ccc2c(c1)OCCO2)C1c2ccccc2OCC(=O)N1Cc1cccnc1 (stereo not drawn)	.	8.9%	2.2%	-1.3%
COc1ccc(-c2cc(C(F)(F)F)n3ncc(C(=O)N4CCCCC4c4cccnc4)c3n2)cc1 (stereo not drawn)	7.2%	16.4µM*	0.8%	?
COc1ccc(C(CNC(=O)c2oc3ccc(OC)cc3c2C)N2CCCC2)cc1 (stereo not drawn)	0.1%	23.1µM*	?	16.4µM*
Cc1cccc(NC(=O)Nc2nnc(N(C)Cc3ccccc3)s2)c1	0.0%	14.6µM*	0.3%	?
COc1ccc(N2CC(C(=O)N[C@@H](CC(C)C)C(=O)NC3CCCC3)CC2=O)cc1 (stereo partly drawn)	5.5%	0.3%	.	-29.8%
CCOc1cc(C(c2c(C)[nH][nH]c2=O)c2c(C)[nH][nH]c2=O)cc(Br)c1OC	.	-4.2%	-3.9%	2.3%
CCC(=O)N1CCN(c2ccc(NC(=O)c3ccc([N+](=O)[O-])o3)cc2)CC1	0.0%	4.61µM*	.	20.6µM*
O=c1cc(C(F)(F)F)[nH]c2ccc(OC(F)(F)F)cc12	0.0%	20.6µM*	.	13µM*
O=C(COC(=O)c1ccccc1-n1cnnn1)c1ccc(F)c(F)c1	.	-2.6%	-5.7%	-9.0%
CCOC(=O)c1c(CN2CCNCC2)nc2ccc(Cl)cc2c1-c1ccccc1	.	4.61µM*	1.4%	4.61µM*
COC(=O)c1cc(OC)c(OC)cc1NC(=O)CCc1ccc(C)o1	6.6%	?	-11.3%	?
CCc1ccc2[nH]c(=O)c(CN(CC3CCCO3)C(=S)NCc3ccco3)cc2c1 (stereo not drawn)	6.8%	20.6µM*	-7.8%	?
Cc1cc(NS(=O)(=O)c2c(C(=O)N3CCOCC3)c(C)n(C)c2C)ccc1Br	5.8%	?	0.4%	?
CN(C)CCC(=O)c1ccc(F)cc1	.	5.17µM*	0.2%	4.61µM*
CCn1c2ccccc2c2cc(NC(=O)C3CCN(S(=O)(=O)c4cccs4)CC3)ccc21	1.0%	16.4µM*	-12.8%	20.6µM*
CC(=O)c1cccc(NC(=O)CSc2nc3ccccc3c(=O)n2CCCN2CCOCC2)c1	-0.4%	-20.8%	-0.1%	?
COC(=O)c1cc(NC2c3ccccc3C(=O)N2Cc2ccco2)cc(C(=O)OC)c1 (stereo not drawn)	2.6%	-7.0%	-6.6%	2.1%
CCOc1ccc(C(=O)Nc2ccc(N3CCN(C(=O)c4ccco4)CC3)cc2)cc1Br	.	-23.4%	43.2%	?
Cc1[nH]c2ccccc2c1C(=O)CN1CCN(C/C=C/c2ccccc2)CC1	7.8%	?	-0.3%	18.4µM*
COC(=O)c1ccccc1NC(=O)c1cc2nc(-c3ccc(OC)cc3)cc(C(F)(F)F)n2n1	1.1%	.	-11.2%	.
CSc1nc2c(c(=O)[nH]1)C(c1cccs1)C1=C(CCCC1=O)N2 (stereo not drawn)	-3.1%	1.9%	22.4µM*	-10.7%
O=C(CSc1nnc2[nH]c(=O)cc(-c3ccccc3)n12)Nc1ccc(OC(F)(F)F)cc1	5.2%	-4.3%	-27.3%	4.6%
COc1cc(/C=C2\SC(N3CCCCC3)=NC2=O)cc(OC)c1OC	.	20.6µM*	.	11.6µM*
SMILES	TDP1 block	TDP1 cell CPT	ClpP mod	TDP1 cell noCPT
CC(C)c1ccccc1NC(=O)C1CC(=O)N(C2CCCC2)C1 (stereo not drawn)	5.8%	-16.6%	0.3%	27.0%
Cc1sc2ncnc(N3CCC(C(=O)NNC(=O)COc4ccccc4Cl)CC3)c2c1C	.	?	0.8%	?
Cc1ccc(-c2ccc(C3C4C=CCCC4(C)C(=O)N3Cc3ccccc3)c(F)c2)cc1 (stereo not drawn)	6.8%	.	.	.
O=C(COc1coc(CN2CCN(c3ccccc3F)CC2)cc1=O)Nc1ccccc1	-5.1%	-19.6%	.	-29.9%
Cc1ccccc1Cc1c(C)nc2c(-c3ccccc3)c(C)[nH]n2c1=O	8.4%	?	4.3%	20.6µM*
CC1S/C(=N/N=C/c2ccco2)N(Cc2ccccc2)C1=O (stereo not drawn)	0.0%	?	-1.2%	9.2µM*
CC[C@H](CO)Oc1cc(NCc2cccc(N)c2)c2ncn(C(C)C)c2c1	.	25.9µM*	0.3%	?
O=C(COc1ccccc1)Nc1nnc(S(=O)(=O)N2CCCCCC2)s1	-2.6%	-20.5%	-6.4%	-18.7%
N#CCSc1nccc(/C=C/c2ccccc2)n1	0.0%	18.2%	.	-7.7%
CCC(C)NC(=O)CSc1nnc(-c2cc(-c3cccs3)nc3ccccc23)o1 (stereo not drawn)	-1.0%	?	25.1µM*	18.4µM*
O=c1c2ccccc2nc(/C=C/c2ccccc2)n1CCCO	.	?	0.0%	?
COc1cc(CNC(=O)c2cc(-c3cc(Cl)ccc3C)n[nH]2)cc(OC)c1	.	25.9µM*	-1.8%	?
CC(NC(=O)COC(=O)/C(=C/c1cccs1)c1cccs1)c1ccccc1 (stereo not drawn)	1.2%	?	1.5%	18.4µM*
COc1ccccc1CNC(=O)Cc1c(C)c2c(cc(C)c3c(C)coc32)oc1=O	4.7%	6.0%	?	-0.6%
CCN(C[C@H]1N[C@@](Cc2ccccc2)(C(=O)OC)[C@H]2C(=O)N(C)C(=O)[C@@H]12)C(=O)COC	0.4%	-14.2%	-2.0%	11.7%
Cc1cccc(C)c1OCc1cc(C(=O)N2CCN(C3CCCC3)CC2)no1	3.2%	?	0.8%	?
Cc1ccc(CN2CCSc3ccc(C(=O)NC4CCCC4)cc32)cc1	-3.3%	16.4µM*	3.5%	?
Cc1ccc(-c2cc(C(=O)N3CC(C)CC(C)C3)c3ccccc3n2)o1 (stereo not drawn)	-13.8%	?	.	18.4µM*
COc1ccccc1Cc1c(-c2ccccc2)nc2c(C)cc(Br)cn12	.	16.4µM*	-6.1%	16.4µM*
O=c1nccc(SCc2ccc(Cl)cc2Cl)[nH]1	.	-24.6%	0.1%	?
Cc1ccc(C)n1-c1c(C(=O)NCC(C)c2ccccc2)sc2ncccc12 (stereo not drawn)	5.3%	20.6µM*	6.6%	18.4µM*
COc1ccc(NC(=S)NC2CCCCCC2)c(OC)c1	1.1%	?	0.8%	23.1µM*

Bioassay records from PubChem BioAssay.
